Values joined by “and” are separate entries in the source; they are usually repeats but may differ in a detail not shown here. Equal values may be shown once. In all, about 78,000 compounds went through this assay and about 1,800 (2.3%) were called active. Not shown: some 27% with an inconclusive outcome. Rule as the data show it: active = inhibition above about 30%; inconclusive = mostly about 10% to 28%; inactive = weaker than that. What follows is part of a selection rich in actives, with near analogues and random picks from the rest.
Each compound was assayed against Interleukin-1 receptor-like 1 (Homo sapiens) (UniProt Q01638) (assay: inhibitors of human ST2 (IL1RL1) binding to IL-33, primary screen, biochemical, AlphaLISA (AID 1259354)). Conditions: AlphaLISA ST2-Fc/biotin-IL-33 interaction, 1 h; at 17 µM, active compounds read high.
Chain of Interleukin-1 receptor-like 1 (Homo sapiens) (Q01638 whole entry, looked up): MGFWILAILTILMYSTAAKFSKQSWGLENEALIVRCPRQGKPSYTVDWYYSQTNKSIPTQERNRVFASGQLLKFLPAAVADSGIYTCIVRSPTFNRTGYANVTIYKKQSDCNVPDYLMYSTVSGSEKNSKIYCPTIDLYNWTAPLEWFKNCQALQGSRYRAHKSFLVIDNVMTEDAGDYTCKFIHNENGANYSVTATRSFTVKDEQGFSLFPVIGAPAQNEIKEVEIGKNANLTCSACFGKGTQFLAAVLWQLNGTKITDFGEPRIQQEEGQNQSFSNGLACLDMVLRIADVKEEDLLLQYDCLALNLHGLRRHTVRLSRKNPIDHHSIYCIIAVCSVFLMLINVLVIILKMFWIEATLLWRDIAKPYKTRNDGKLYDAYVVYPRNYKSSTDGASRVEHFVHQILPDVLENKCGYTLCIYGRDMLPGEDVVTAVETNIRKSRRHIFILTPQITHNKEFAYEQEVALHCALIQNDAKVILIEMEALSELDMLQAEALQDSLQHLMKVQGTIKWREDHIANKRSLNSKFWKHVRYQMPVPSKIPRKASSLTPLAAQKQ
With `N#Cc1c2c(c(-n3ccnc3)n3c1nc1ccccc13)CCC2` the inhibition was “inactive”. For `COC(=O)c1nc2n(n1)C(c1ccc(F)cc1)C1=C(CCCC1=O)N2` (centres undefined), the inhibition was “inactive”. In the case of `CC1=NN(Cc2ccccc2)C(=O)/C1=C/c1ccc(N(C)C)cc1`, the inhibition is reported as 44% (active). For `Cc1ccc(-c2noc(CCC(=O)N(C)c3cc(Cl)ccc3C)n2)cc1`, the inhibition was “inactive”. `CC(C)c1ccc(NC2CCCN(C(=O)CCc3nc(-c4ccccc4)no3)C2)cc1` (centres undefined) was tested, and the inhibition was “inactive”. In the case of `Cc1ccc2ncc(NC(=O)c3cccs3)c(=O)n2c1`, the inhibition is reported as 83% (active). With `N#Cc1c(SCC(=O)Nc2ccccc2)ncc2cc3ccccc3nc12` the inhibition was 32% (active). In the case of `CCCc1n[nH]c(=O)n1-c1ccccc1Cl`, the inhibition is reported as “inactive”. For `C[C@@H](NC(=O)C1=C[C@@H](NC(=O)CS(=O)(=O)c2ccccc2)[C@@H](O)[C@H](O)C1)C(N)=O`, the inhibition was “inactive”. For `Cc1cc(NC(=O)C(NS(=O)(=O)c2cccs2)C(C)C)ccc1Br` (centres undefined), the inhibition was “inactive”. For `Cc1ccc(N2NC(=O)/C(=C/c3cccc([N+](=O)[O-])c3)C2=O)cc1Cl`, the inhibition was “inactive”. For `COc1ccc(-c2cccc(-n3cccn3)c2)cc1C(N)=O`, the inhibition was “inactive”. With `CCOc1ccc2[nH]c(C(=O)O)c(CCN)c2c1` the inhibition was “inactive”. For `N#Cc1c(-n2ncnc2-c2ccc3c(c2)OCO3)sc2c1CCCC2`, the inhibition was 47% (active). For `Brc1ccc(CSc2cccc3cccnc23)cc1`, the inhibition was “inactive”. In the case of `CCOc1ccc(NC(=O)CSc2nc3c(c(=O)n2-c2ccccc2)SCC3)cc1`, the inhibition is reported as “inactive”. With `O=C(CSCc1ccccc1)Nc1c(-c2ccc(F)cc2)nc2ccccn12` the inhibition was “inactive”. For `CCOC(=O)c1c(C)[nH]c(C(=O)NC(C)c2cnn(-c3ccccc3C)c2C)c1C` (centres undefined), the inhibition was “inactive”. With `CC(CN1CCC(C(N)=O)CC1)c1ccccc1` (centres undefined) the inhibition was “inactive”. For `CN(Cc1ccccc1)C(=O)C1(S(=O)(=O)c2ccc(Cl)cc2)CC1`, the inhibition was “inactive”. `O=C1NC(=O)/C(=C\c2ccc(-c3cccc(Cl)c3)o2)S1` was tested, and the inhibition was “inactive”. For `O=C(c1ccnc(-n2cnnc2)c1)N1CCC2(CC1)C(=O)Nc1ccccc12`, the inhibition was “inactive”. For `Clc1ccc(OCCN2CCCCCC2)cc1`, the inhibition was “inactive”. In the case of `Cc1cc2c(Nc3cccc(Cl)c3C)ncnc2s1`, the inhibition is reported as “inactive”. For `N#CC(C(=O)Nc1cccc(C(F)(F)F)c1)=C1CCCCCC1`, the inhibition was “inactive”. For `CCOc1ccc(-c2cc(C)n3nc(C(=O)OC)cc3n2)cc1`, the inhibition was “inactive”. In the case of `COc1ccc(C2C(=C(O)c3ccc(Cl)cc3)C(=O)C(=O)N2CCCN(C)C)c(OC)c1` (centres undefined), the inhibition is reported as “inactive”. For `COc1ccc2cc(-c3ccccc3NC(=O)CN)ccc2c1`, the inhibition was “inactive”. With `CC(C)N(C(=O)Cn1c(Cl)nc2c1c(=O)n(C)c(=O)n2C)c1ccccc1` the inhibition was “inactive”. In the case of `CCOc1ccc(S(=O)(=O)Nc2ccccc2C)c2cccnc12`, the inhibition is reported as “inactive”. For `COc1ccc(N2CCN(Cc3ccc(Br)s3)CC2)cc1`, the inhibition was 39% (active). `N#Cc1c(NC(=O)CCCC(=O)O)sc2c1CCCC2` was tested, and the inhibition was “inactive”. In the case of `Cc1ccc(N(C(=O)c2ccccc2Br)C2C=CS(=O)(=O)C2)cc1C` (centres undefined), the inhibition is reported as “inactive”. `C=CCn1c(-c2ccccc2)csc1=Nc1ccc(O)cc1` was tested, and the inhibition was 53% (active) and 41% (active). In the case of `Nc1ccc(Oc2ccc(Cl)cc2)cc1`, the inhibition is reported as 37% (active). `Cc1nn(C(=O)/C=C/c2ccccc2)c(C)c1Sc1ccccc1` was tested, and the inhibition was 39% (active). In the case of `CCCC(=O)c1c(OC)cc(O)c(CC)c1O`, the inhibition is reported as “inactive”. With `CC(C)c1ccc(CNCCCN(C)C)cc1` the inhibition was “inactive”. For `COc1ccccc1C(=O)Nc1ccc2c(c1)NC(=O)CC2c1ncc[nH]1` (centres undefined), the inhibition was “inactive”. `CC(c1cccs1)N(C)Cc1ccc(C#CC(C)(C)O)s1` (centres undefined) was tested, and the inhibition was “inactive”. `CSCc1nnc(NC(=O)c2ccc(S(=O)(=O)N3CCCc4ccccc43)cc2)o1` was tested, and the inhibition was “inactive”. In the case of `CN(C)CC1(O)CCCN(C(=O)c2ccc(-n3ccnc3)cc2)CC1` (centres undefined), the inhibition is reported as “inactive”. `COc1cc(/C=C2\C(=O)Nc3ccc(Br)cc32)ccc1O` was tested, and the inhibition was “inactive”. `COc1ccc(NS(=O)(=O)c2ccc(Cl)cc2)cc1` was tested, and the inhibition was “inactive”. For `O=C1CC(N2CCc3ccccc3C2)C(=O)N1c1ccc([N+](=O)[O-])cc1` (centres undefined), the inhibition was “inactive”. `CC(=O)Nc1nonc1N1C(=N)S/C(=C\c2ccc(-c3cccc(F)c3)o2)C1=O` was tested, and the inhibition was “inactive”. With `O=C(CN1C(=O)/C(=C\c2ccc(C(F)(F)F)cc2)Sc2ccccc21)NCc1ccco1` the inhibition was 32% (active). For `CCN(CC)C(=O)Cn1cnc2sc(C(=O)Nc3cccc(C(F)(F)F)c3)c(C)c2c1=O`, the inhibition was “inactive”. For `CCOC(=O)CSC1=C(C#N)C(c2ccccc2)CC(=O)N1` (centres undefined), the inhibition was “inactive”. For `Cc1ccc(CNC(=O)c2ccc3nc4sc5c(c4c(=O)n3c2)CCCC5)cc1`, the inhibition was “inactive”. With `O=[N+]([O-])c1cc(Cl)ccc1N1CCN(c2ccc([N+](=O)[O-])c3cccnc23)CC1` the inhibition was 56% (active). With `CN(Cc1ccccc1)C(=O)c1cc(-c2ccc(Cl)cc2)on1` the inhibition was “inactive”. For `CC(C)c1ccc(Nc2c(-c3cccs3)nc3cnccn23)cc1`, the inhibition was “inactive”. With `Cc1cc(NC(=O)c2ccccc2Cl)nc2c1c(=O)oc1ccccc12` the inhibition was “inactive”. With `O=C1CCC(C(=O)N2CCN(Cc3cccnc3)CC2)CN1CC1CCCCC1` (centres undefined) the inhibition was “inactive”. `Cc1c(CCC#N)c(-n2ccnc2)n2c(nc3ccccc32)c1C#N` was tested, and the inhibition was “inactive”. With `O=c1c2c(nc(SCc3ccccc3F)n1-c1ccccc1)CCS2` the inhibition was “inactive”. In the case of `Fc1cccc(CC2CN(Cc3cn[nH]c3-c3ccccc3)CCO2)c1` (centres undefined), the inhibition is reported as “inactive”. With `CCc1ccc(CNC(=O)c2cc3cc4ccc(OC)cc4nc3o2)cc1` the inhibition was “inactive”. For `Cc1ccc(C(=O)Nc2ccc3nn(-c4ccccc4)nc3c2)cc1`, the inhibition was “inactive”. In the case of `O=C(c1cscn1)N1CCCC(CCc2ccccc2C(F)(F)F)C1` (centres undefined), the inhibition is reported as “inactive”. For `Cc1nn(C(=O)c2cccs2)c(C)c1Sc1ccccc1`, the inhibition was “inactive”. `O=C(Nc1cccc(OCc2cc(=O)n3cc(Cl)ccc3n2)c1)c1cccs1` was tested, and the inhibition was “inactive”. For `CCOc1cc(/C=C2\C(=O)NC(=O)N(c3ccc(Br)cc3)C2=O)ccc1O`, the inhibition was “inactive”. `COc1ccc(/C=C2\SC(=O)N(c3ccc(C)cc3)C2=O)cc1` was tested, and the inhibition was “inactive”. For `Cc1nc(-c2cccc(NC(=O)C3CCN(c4ccccc4)C3=O)c2)no1` (centres undefined), the inhibition was 37% (active). With `OCCNc1c(F)c(F)nc(N2CCOCC2)c1F` the inhibition was “inactive”. For `COc1cc(/C=C2/C(=O)N(c3ccc(Cl)c(Cl)c3)N=C2C)cc(Br)c1O`, the inhibition was 37% (active). With `COc1ccc(-c2cnc(N)cn2)cc1C` the inhibition was “inactive”.
